High-throughput results (PubChem BioAssay)
PrPC surface inh = inhibitors of human cell surface prion protein PrPC, primary screen, cell-based, TR-FRET; inhibition, % at 13.8 µM; Major prion protein (Homo sapiens), P04156; TR-FRET read-out; 370,000 compounds, 0.43% hits; in the data active = inhibition above about 24%; note: 0% = median of the test wells and 100% = reference compound wells
GDH-TPI counter = GDH-TPI coupling enzyme inhibitors, primary screen, artefact control for M. tuberculosis FBA inhibitor project, biochemical, absorbance, full deck | GDH-TPI coupled enzyme counterscreen, NADH absorbance | inhibition, % at 4.8 µM | 360,000 compounds, 1.2% hits; in the data active = inhibition above about 30%;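 note: 0% = DMSO wells and 100% = wells lacking the enzyme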
FBA Mtb inh = Mtb FBA enzyme inhibitors, primary screen, biochemical, fluorescence, strain H37Rv; Fructose-bisphosphate aldolase (Mycobacterium tuberculosis (strain ATCC 25618 / H37Rv)), …; 360,000 compounds, 2.3% hits; purified M. tuberculosis FBA, fluorescence read-out; inhibition, % at 1 µM; in the data active = inhibition above about 27%;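 note: 0% = vehicle and 100% = reference inhibitor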
Target sequence (P9WQA3 whole entry, looked up): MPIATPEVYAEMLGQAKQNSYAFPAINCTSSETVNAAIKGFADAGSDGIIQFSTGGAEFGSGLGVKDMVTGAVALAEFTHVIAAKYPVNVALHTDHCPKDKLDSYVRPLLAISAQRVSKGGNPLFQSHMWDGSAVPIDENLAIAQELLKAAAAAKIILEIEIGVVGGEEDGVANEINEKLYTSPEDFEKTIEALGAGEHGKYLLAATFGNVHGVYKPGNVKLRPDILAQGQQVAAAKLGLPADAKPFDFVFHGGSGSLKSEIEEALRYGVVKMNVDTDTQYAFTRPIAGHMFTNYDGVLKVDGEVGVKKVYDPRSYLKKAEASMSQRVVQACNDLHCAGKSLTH
Vc quorum ag = inducers of Vibrio cholerae quorum light production without autoinducers, primary screen, BH1578 luxS cqsA deficient, single point; V. cholerae BH1578 lux reporter, luminescence, 6 h; activation, % at 18.7 µM; 350,000 compounds, 0.16% hits; AID 588436, 2011; in the data active = activation mostly above about 9.7%, no sharp cut-off
3CLpro inhibitor = SARS-CoV 3CLpro protease inhibitors, primary screen, biochemical, quenched FRET; inhibition, % at 6 µM; recombinant SARS-CoV 3CLpro, quenched FRET peptide cleavage; 290,000 compounds, 0.14% hits; in the data active = inhibition above about 12%
* marks the source's active call; other numbers are inactive results; i = inactive; . = not tested or not shown; + = active, no number. Only some compounds are listed: those with a hit (about 3.9% of all), similar ones and a draw of the others.

SMILES | PrPC surface inh | GDH-TPI counter | FBA Mtb inh | Vc quorum ag | 3CLpro inhibitor
Cc1ccc(F)c(NC(=O)/C(C#N)=C(\O)c2ccc(C(C)(C)C)cc2)c1 | 5.0 | 13.6 | -3.7 | -0.5 | 9.2
COc1ccc(OC)c2[nH]c(C(=O)N/N=C/c3ccccc3O)cc12 | -1.9 | 23.5 | 3.4 | -0.7 | -3.2
CCCCOc1ccc(C(=O)N/C(=C/C=C/c2ccccc2)C(=O)NCCO)cc1 | -0.1 | 31.1* | -2.0 | -0.3 | -0.2
CN(CCOC(=O)c1cc2ccccc2o1)C1CN(Cc2cn(Cc3cccc(F)c3)nn2)S(=O)(=O)C1 (stereo unspecified) | 1.3 | . | . | . | .
CCOC(=O)N1CCC(NC(=O)CCc2c(C)nc3c(c(C)nn3-c3ccccc3)c2C)CC1 | 0.7 | 14.7 | 3.6 | -0.3 | .
Nc1nc2c(ncn2[C@@H]2O[C@H](C(=O)NCC3CCCCC3)[C@@H](O)[C@H]2O)c(=O)[nH]1 | 2.2 | . | . | . | .
O=C(Cn1cc(C(F)(F)F)cc(Cl)c1=O)NC1CCS(=O)(=O)C1 (stereo unspecified) | 1.5 | -13.1 | -3.0 | -0.7 | .
O=C(OCc1ccccc1)c1ccc(NCc2cc(O)ccc2O)cc1 | 46.1* | -4.3 | -1.7 | i | .
Cn1nnnc1SCC(=O)c1ccc2c(c1)OCCO2 | 1.1 | 1.6 | 0.0 | 1.9 | -0.2
CC(C)(C)C(=O)Nc1ccc(/C=C/C(=O)c2ccco2)cc1 | 2.2 | 49.0* | 2.3 | -0.8 | 3.8
CNC(=S)N(C)CCc1cc2c(c(OC)c1C=C1C(=O)NC(=O)NC1=O)OCO2 | -14.5 | 37.9* | -1.4 | i | 0.9
C=CCc1c(C)nc(C)nc1N/N=C/c1ccc(F)cc1 | 4.2 | 32.5* | -1.3 | i | 1.4
O=C(c1cc2c(ccc3ccccc32)oc1=O)N1CCCC1 | 2.8 | 15.9 | 166.0* | i | 6.0
CC(C)(C)OC(=O)N1C[C@@]23C[C@H](c4cccc(F)c4)[C@@H](C[C@@H]2S1(=O)=O)O3 | -3.9 | . | . | . | .
O=C(Nc1ccc(C(=O)O)cc1)/C(=C\C=C\c1ccccc1)NC(=O)c1ccccc1Br | -8.3 | 51.6* | -3.4 | . | 8.6
C[C@@H]1CN([C@H](C)CO)C(=O)CCCn2cc(nn2)CO[C@H]1CN(C)C(=O)c1ccc2ccn(C)c2c1 | 0.5 | . | 4.0 | . | .
COc1ccc(-n2c(SC)nc3sc4c(c3c2=O)CCN(C)C4)cc1 | -4.4 | 26.2 | 11.2 | -0.5 | -3.0
O=C(O)/C=C/c1cccc2c1OCCO2 | 4.6 | 6.2 | 1.8 | -0.3 | -1.8
Cc1noc(NS(=O)(=O)c2ccc(NC(=O)c3cnc4scc(C)n4c3=O)cc2)c1C | 1.4 | 49.0* | -2.4 | i | 5.7
CN(C)c1nc2sc3c(c2c(=O)n1C)CC(C)(C)OC3 | -1.5 | 18.6 | 1.4 | -1.4 | 0.8
COc1ccc2c(COC(=O)CCS(=O)(=O)c3ccccc3)cc(=O)oc2c1 | . | -0.6 | 133.7* | i | -4.7
Cc1ccc(C(=O)NNC(=O)C(NC(=O)c2cccc(C)c2)C(C)C)cc1 (stereo unspecified) | -5.3 | 3.2 | -1.9 | i | .
O=C(Nc1cccc(C(F)(F)F)c1)c1cc2c(s1)-c1ccccc1OC2 | -7.2 | 10.0 | 13.9 | 0.0 | 3.9
CC(C)(C)c1ccc(S(=O)(=O)N2CCC(C(=O)NCC3COCCO3)CC2)cc1 (stereo unspecified) | -8.8 | . | . | . | .
CNc1nc(N)c([N+](=O)[O-])c(NCc2ccccc2)n1 | -3.7 | 42.0* | -1.8 | -0.2 | -1.4
SMILES | PrPC surface inh | GDH-TPI counter | FBA Mtb inh | Vc quorum ag | 3CLpro inhibitor
Nc1ccc(C(=O)Nc2nc3ccccc3s2)cc1 | 0.6 | 34.1* | 5.6 | -0.3 | 3.2
COc1ccc(/C=N/Nc2ccc(C(=O)O)cc2)cc1OC | 2.9 | 46.8* | -1.7 | -0.2 | -0.9
CCCC(C)C(=O)Nc1ccc(C(N)=O)cc1 (stereo unspecified) | 5.9 | 1.0 | -0.9 | -0.3 | 2.1
COC(=O)[C@]12CCCCC=C1N(CCc1ccc(OC)c(OC)c1)C(=O)[C@H](CC(=O)NCc1cccc(C(F)(F)F)c1)C2 | 8.7 | . | . | . | .
CNC(=O)c1ccc(-c2ccc(OC)cc2)s1 | -6.7 | 26.5 | + | -3.6 | 2.1
COc1ccc(OC)c(/C=N/NC(=O)c2cc3c(OC)cccc3[nH]2)c1 | -10.7 | 60.5* | 5.7 | -0.8 | 0.7
O=C(Nc1ccc(C(=O)O)cc1)/C(=C\C=C\c1ccccc1)NC(=O)c1cccc(Br)c1 | 4.4 | 42.1* | -2.7 | i | 0.3
O=C(CSc1nnc(-c2c[nH]c3ccccc23)o1)N(Cc1ccccc1)c1ccc(F)cc1 | . | 18.4 | 3.2 | -3.0 | -1.9
C[C@@H]1CC=C[C@H]2[C@H]1C(=O)N(Cc1ccccc1)[C@H]2c1ccc2ccccc2c1 | 6.6 | 0.8 | -0.2 | i | .
O=[N+]([O-])c1ccc(Nc2nc(N/N=C\c3ccc4c(c3)OCO4)nc(N3CCCCC3)n2)cc1 | 5.5 | 34.7* | -1.2 | -16.7 | 4.3
O=C(NNC(=O)c1ccccc1O)c1cccc(Br)c1 | -3.0 | 30.8* | -3.4 | -0.6 | -1.0
COc1cc(CNC(=O)c2cc(-c3cc(OC)ccc3Cl)n[nH]2)cc(OC)c1 | 3.8 | 12.6 | 3.5 | -4.5 | .
CCN1CCN(c2nc3c(C)cccn3c(=O)c2/C=C(\C#N)C(=O)NCCCOC)CC1 | -14.3 | -5.2 | 142.9* | i | -3.4
Cc1ccc2nc(-c3ccc(N4C(=NC(=O)CCC(=O)O)SC5CS(=O)(=O)CC54)cc3)sc2c1 (stereo unspecified) | . | 11.0 | 66.1* | -0.6 | -2.1
CCc1ccc(CN2CCN(C(=O)Cc3ccccc3)CC2)cc1 | -1.2 | -6.1 | -0.8 | i | -0.3
CCOc1ccc(-n2c(SCC(N)=O)nc3sc4c(c3c2=O)CCN(C)C4)cc1 | -1.1 | 32.0* | 3.6 | 0.6 | 2.0
CCCCn1nnnc1C1(C)CCC(=O)N1CCCN1CCOCC1 (stereo unspecified) | -1.7 | . | . | . | .
COc1cc(Cn2c3ccc(NC(=O)NCc4ccc(F)cc4)cc3c(=O)n2C)ccc1F | 13.2 | 8.9 | 145.7* | -0.4 | .
Oc1ccccc1Nc1nc(NCc2ccco2)c2ccccc2n1 | -2.4 | 14.2 | 4.4 | -0.5 | -1.2
COC(=O)c1ccc(-c2cc(C(=O)O)c3cc4c(cc3n2)OCCO4)cc1 | -8.2 | 21.0 | + | -0.5 | -0.3
COc1ccc(C(=O)NC2=NCCS2)cc1S(=O)(=O)N1CCOCC1 | 1.2 | -5.3 | 1.5 | i | .
O=C(O)c1cccc(-c2ccccc2)c1O | 10.3 | -3.9 | 116.3* | i | .
c1coc(C2=NC(c3ccco3)C(c3ccco3)N2)c1 (stereo unspecified) | . | 1.4 | 49.5* | i | .
Cc1c(OC(C(=O)O)c2ccccc2)ccc2c1oc(=O)c1ccccc12 (stereo unspecified) | -3.1 | 23.6 | 138.6* | i | 7.3
N#CCCN1CCN(C(=S)c2ccc(-c3cccc(Cl)c3)o2)CC1 | 1.5 | 39.2* | -3.2 | -0.7 | -3.5
